From PubChem
KB-3-1 cytotox: qHTS assay for MDR1-selective chemotherapeutics: Primary screen using the parental adenocarcinoma cell KB-3-1 | KB-3-1 viability, CellTiter-Glo ATP luminescence, 72 h | Potency, µM (top dose mostly 46.1 µM), hits mostly cytotoxic | 400,000 tested, 1.4% active; further: on the % scale 0 is the no-effect control and ±100 the full control effect; nearly all actives have a fitted effect of over 60% in size
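KB-3-1 cells, DMEM (no phenol red) + 10% FBS; compound by pin transfer, 72 h, 37 °C. Readout: CellTiter-Glo luminescence after 10 min. Data normalized, curve-fitted.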
MCF10A rereplic: A quantitative high throughput screen for small molecules that induce DNA re-replication in MCF 10a normal breast cells | MCF 10A DNA re-replication, Hoechst nuclear intensity, 48 h | Potency, µM (highest dose often 46.1 µM), inactives show at the top dose activity, positive = re-replication, usual class: activators | 350,000 tested, 2.9% active; further: % of control where 0% means no effect; nearly all actives have a fitted effect of over 50% in size
KB-V1 MDR tox: qHTS assay for MDR1-selective chemotherapeutics: Primary screen using the drug-selected MDR subline cells KB-V1. KB-V1 MDR cells viability, CellTiter-Glo, 72 h. Potency, µM (top dose mostly 46.1 µM), most hits filed as cytotoxic. 400,000 tested, 3.4% active; further: on the % scale 0 is the no-effect control and ±100 the full control effect; nearly all actives have a fitted effect of over 60% in size
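Cytotoxicity via CellTiter-Glo luminescence after 72 h compound exposure at 37 degrees C. Cells: drug-selected KB-V1 line, DMEM phenol-red free plus 10% FBS. Compounds tested at multiple concentrations; normalized data fitted to concentration-effect curves.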
SW480 rerep: A quantitative high throughput screen for small molecules that induce DNA re-replication in SW480 colon adenocarcinoma cells. SW480 DNA re-replication, Hoechst DNA content imaging, 48 h. AID 624297, 2012. 340,000 tested, 1.8% active. Potency, µM (highest dose often 46.1 µM), inactives show at the top dose re-replication activation, actives largely listed as activators; further: % of control where 0% means no effect; nearly all actives have a fitted effect of over 55% in size
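Image-based read-out: total Hoechst fluorescence of nuclei (405 nm excitation, 500-530 nm emission), with hits raising the fraction of high-intensity nuclei. SW480 colon cells incubated 48 hr with compounds at 37 C.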
PINK1 modulator: A Quantitative High throughput Screen to Identify Chemical Modulators of PINK1 Expression | AID 624263, 2012 | PINK1 immunofluorescence, high-content cytometry, 24 h | Potency, µM (highest dose often 76.6 µM), inactives show at the highest dose activation (PINK1 increase), actives largely listed as activators | 410,000 tested, 0.2% active; active means well fitted activation curve with a large enough effect; inconclusive means small, poorly fitted or top-dose-only effect; cell line not stated here; further: % of control where 0% means no effect; nearly all actives have a fitted effect of over 65% in size
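Compound titrations (5 concentrations, 24 h) on a stable cell line; DMSO and CCCP controls. Endpoint: fixed-cell PINK1 immunofluorescence with mitochondrial, cell and nuclear markers, scanned by microplate cytometer.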
Starred values were filed as active, the others as inactive; i = inactive; u = inconclusive; x = not tested or not shown; [ ] = another dose, or the depositor's remark. Most compounds without a hit are left out; they make up all but 6.7% or so of the library. Unless noted, the call rests on the fitted dose curve; in most records, active means well fitted curve in the direction sought with a large enough effect; inconclusive means small, poorly fitted or top-dose-only effect, or another doubt; inactive means no such curve, though single readings can be large; an effect the other way counts as inactive or inconclusive. Potency means the concentration at half of the fitted maximal effect.

SMILES	KB-3-1 cytotox	MCF10A rereplic	KB-V1 MDR tox	SW480 rerep	PINK1 modulator
COc1ccc(CNC(=O)c2c(N)n(CCCN3CCOCC3)c3nc4ccccc4nc23)cc1	i	u	u	2.6µM*	-4%
NC(=O)c1cccc(Nc2nc(C(N)COCc3ccccc3)cs2)n1 (centres undefined)	i	x	i	x	1%
CC(=NCCc1c(C)[nH]c2ccc(OC(F)(F)F)cc12)C1=C(O)CC(c2ccccc2)CC1=O (centres undefined)	4.6µM*	8.2µM*	u	8.2µM*	8%
CCC(Oc1ccccc1)C(=O)Nc1ccccc1C(=O)N1CCCCC1 (centres undefined)	i	12%	12µM*	-5%	2%
CSc1cc(-c2ccccc2)[nH]c(=O)c1C#N	i	-1%	i	15µM*	-1%
CCCCCOC(=O)c1[nH]c2c(c1C)C(=O)CC(c1ccco1)C2 (centres undefined)	u	u	0.0082µM*	0.12µM*	5%
COc1cc(OC)c(NC(=O)CN(C)S(=O)(=O)c2ccc3[nH]c(=O)oc3c2)cc1Cl	i	u	i	-21%	2%
Cc1c(Cc2ccccc2)c(=O)oc2cc(O)ccc12	i	11%	i	u	0%
COc1cc(OC)c(NC(=O)CCc2nc(C3=CCN(Cc4cccc(Cl)c4)CC3)no2)cc1Cl	i	x	i	x	-1%
COc1cc(N(C)C)ccc1C=c1c2ccccc2n2c1cc(-c1ccccc1)[n+]2C	1µM*	8%	u	u	-6%
COc1ccc(C(=O)c2sc(Nc3ccccc3)nc2C)cc1	i	u	i	-1%	0%
COc1ccccc1N1CCN(C(=O)c2oc3ccc(F)cc3c2C)CC1	u	u	u	u	1%
CCC1(c2ccc(F)cc2)NC(=O)N(CC(=O)Nc2ccc(C(N)=O)cc2)C1=O (centres undefined)	i	-20%	i	-29%	1%
COc1ccc2nc3ccccc3[n+]([O-])c2c1	i	0%	i	0%	-1%
COc1ccc(C2=NOC(C(=O)NCc3ccccc3)C2)cc1 (centres undefined)	7.3µM*	0.37µM*	7.3µM*	2.6µM*	6%[38.3 µM]
COc1cccc(NC(=O)c2ccccc2Oc2ccccc2)c1	i	-1%	i	-22%	1%
COc1ccc(N(C(=O)c2cccnc2)S(=O)(=O)c2ccc3c4c(cccc24)C(=O)N3C)cc1	i	u	16µM*	-6%	2%
COc1ccc(CCNC(=O)C(=O)NCC2OCCN2S(=O)(=O)c2ccc(Br)cc2)cc1OC (centres undefined)	i	7%	i	2%	-1%
Cc1ccc2nc(NCCO)nc(-c3ccccc3)c2c1	i	u	12µM*	u	1%
CCOc1ccc(OCc2ccc(C(=O)NCc3ccncc3)o2)cc1	i	18µM*	u	-2%	-7%[38.3 µM]
CCN1CC=C2C(C#N)=C(N)C(C#N)(C#N)C(c3cc(Cl)ccc3Cl)C2C1 (centres undefined)	i	16µM*	i	8%	u
Cc1occc1-c1nnc(SC(C)C(=O)Nc2ccccc2F)o1 (centres undefined)	u	-1%	10µM*	-9%	-1%
COc1ccc2[nH]c(C)c(CCNC(=S)Nc3cc(C)ccc3C)c2c1	i	u	i	16µM*	12%
CCOC(=O)C(=CNc1cc(C)ccc1[N+](=O)[O-])C(=O)OCC	i	-6%	u	3%	1%
O=C(CCc1ccccc1)Nc1ccc(Cl)cn1	5.8µM*	5.8µM*	u	6.5µM*	0%
SMILES	KB-3-1 cytotox	MCF10A rereplic	KB-V1 MDR tox	SW480 rerep	PINK1 modulator
CCS(=O)(=O)N1Cc2cc(C(=O)NCC3CC3)nc(-c3cccc(-c4cccnc4)c3)c2[C@@H]1CCO	u	x	i	x	7%
Cc1ccc(N/C(SCc2ccccc2C)=C(/C#N)C(=O)NCc2ccco2)cc1C	u	u	12µM*	3%	u
COc1ccc(OC)c(C(c2nnnn2C2CCCC2)N2CCc3ccccc3C2)c1 (centres undefined)	u	-1%	16µM*	-3%	-5%
N#C/C(=C\c1cn(Cc2ccccc2)c2ccccc12)C(=O)NCc1ccco1	i	21µM*	i	u	u
COc1ccc(NC(C)C(=O)Nc2ccc(C(C)(C)C)cc2)cc1Cl (centres undefined)	i	16µM*	i	12%	29%
COc1ccc(C(=O)N2CCC(c3nc(-c4ccc(S(=O)(=O)N5CCCC5)cc4)no3)CC2)cc1	x	x	x	x	0%
N#Cc1c(C(F)(F)F)cc(-c2ccccc2Cl)[nH]c1=O	u	15µM*	u	7%	1%
CCn1c(=S)[nH]c2cc(S(=O)(=O)N3CCCCC3)ccc21	i	-9%	13µM*	-8%	x
COc1ccc(N/C(N)=N/c2nc(C)cc(C)n2)cc1	i	x	i	x	1%
O=C(CCl)Nc1cc2[nH]c(=O)[nH]c2cc1Br	u	21µM*	15µM*	u	0%
CCOc1ccc(-n2nc3ccc(N)cc3n2)cc1	i	18µM*	i	u	1%
O=C(c1cccc([N+](=O)[O-])c1)N1CCN(C/C=C/c2ccccc2)CC1	i	2%	u	-1%	-1%
CC1(C(=O)NS(=O)(=O)C2CC2)CCN(C(=O)COc2ccc(Cl)cc2Cl)C1 (centres undefined)	i	x	i	x	0%
Cc1ccccc1S(=O)(=O)NC(=O)C1(C)CCN1C(=O)CC1CCCC1 (centres undefined)	i	x	i	x	3%
Cc1ccc2nc(N3CCN(Cc4nnnn4C4CCCC4)CC3)c(C#N)cc2c1	i	u	21µM*	-6%	0%
CS(=O)(=O)c1ccccc1NC(=O)COc1ccccc1C(=O)Nc1ccccc1	x	x	x	x	1%
CC1=NN(c2nc3ccccc3[nH]2)C(=O)C1Cc1ccccc1 (centres undefined)	u	u	u	2.9µM*	u
O=S(=O)(Nc1ccc(F)cc1Cl)c1ccc(-c2cnc(C3CC3)o2)cc1	1.2µM*	1µM*	1.5µM*	u	2%
Cc1ccc(Cc2c(C)nc3c(-c4ccccc4)c(C)[nH]n3c2=O)cc1	u	x	u	x	23%
O=C(NCCOc1ccccc1)C(=O)NCC1CCCO1 (centres undefined)	i	3%	u	-6%	2%
O=C(N/N=C/c1c(O)n(-c2ccccc2Cl)c(=O)c2ccccc12)C1COc2ccccc2O1 (centres undefined)	u	21µM*	u	u	-2%
OC1c2c(F)cccc2N=C2CCCCCN21 (centres undefined)	i	x	i	x	1%
